Where “and” joins values, the source holds several entries; their conditions need not be identical. Equal entries are not always repeated. About 2,000 (36%) of roughly 5,500 compounds were called active. Roughly 18% stayed inconclusive and do not appear here. No stated cut-off is given here; in the data, active means normalized growth mostly below about 0.91 (no sharp cut-off); inconclusive means no clear call, values can overlap the other calls; inactive means mostly above about 0.92. The list shows a part of the results.
Assay: chemical genetic growth profiling, strain panel (AID 1159580);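 further: tested at 20 µM; growth read once vehicle control cultures reached saturation at 30 °C; 1 = growth at the plate median or of vehicle wells; lower values mean less growth of the strain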
Conditions: S. cerevisiae deletion strains, growth OD

Measured: normalized growth

Cc1nnc(NS(=O)(=O)c2ccc(N)cc2)s1
inactive: locus YAL021C, strain ccr4, active compounds read low 0.982 | locus YAL026C, strain drs2, active compounds read low 1.01 | locus YAL030W, strain snc1, active compounds read low 0.986 | locus YBL061C, strain skt5, active compounds read low 0.989 | locus YBR009C, strain hhf1, active compounds read low 1.01 | locus YBR021W, strain FUR4, active compounds read low 1.02 | locus YBR023C, strain chs3, active compounds read low 1.02 | locus YBR171W, strain sec66, active compounds read low 1 | locus YBR229C, strain ROT2, active compounds read low 1 | locus YBR231C, strain swc5, active compounds read low 0.99 | locus YBR279W, strain paf1, active compounds read low 1 | locus YCL011C, strain gbp2, active compounds read low 1.02 | locus YCL016C, strain dcc1, active compounds read low 1 | locus YCL029C, strain bik1, active compounds read low 0.992 | locus YCL061C, strain MRC1, active compounds read low 1.01 | locus YCL069W, strain vba3, active compounds read low 0.997 | locus YCR088W, strain abp1, active compounds read low 1 | locus YDL005C, strain med2, active compounds read low 1.02 | locus YDL035C, strain GPR1, active compounds read low 1.02 | locus YDL040C, strain nat1, active compounds read low 1.01 | locus YDL074C, strain BRE1, active compounds read low 1.05 | locus YDL101C, strain DUN1, active compounds read low 1 | locus YDL134C, strain PPH21, active compounds read low 1.02 | locus YDL185W, strain tfp1, active compounds read low 1 | locus YDL192W, strain arf1, active compounds read low 1.01 | locus YDR001C, strain nth1, active compounds read low 1.01 | locus YDR069C, strain doa4, active compounds read low 0.992 | locus YDR101C, strain arx1, active compounds read low 0.995 | locus YDR137W, strain rgp1, active compounds read low 1.01 | locus YDR159W, strain sac3, active compounds read low 0.979 | locus YDR162C, strain NBP2, active compounds read low 1.03 | locus YDR195W, strain ref2 0.947 | locus YDR297W, strain sur2, active compounds read low 1 | locus YDR318W, strain mcm21, active compounds read low 1.02 | locus YDR334W, strain swr1, active compounds read low 0.987 | locus YDR335W, strain msn5, active compounds read low 0.999 | locus YDR388W, active compounds read low 0.993 | locus YDR392W, strain spt3, active compounds read low 1.04 | locus YDR502C, strain sam2, active compounds read low 1.02 | locus YEL003W, strain gim4, active compounds read low 1 | locus YEL037C, strain rad23, active compounds read low 0.972 | locus YEL061C, strain CIN8 (second series), active compounds read low 1.01 | locus YEL061C, strain CIN8, active compounds read low 1.01 | locus YER015W, strain faa2, active compounds read low 1 | locus YER016W, strain bim1, active compounds read low 0.994 | locus YER110C, active compounds read low 0.984 | locus YER111C, strain swi4, active compounds read low 0.999 | locus YER155C, strain BEM2 (second series), active compounds read low 0.99 | locus YER155C, strain BEM2, active compounds read low 1 | locus YER167W, strain BCK2, active compounds read low 1.01 | locus YFR010W, strain ubp6, active compounds read low 1 | locus YGL078C, strain dbp3, active compounds read low 1 | locus YGL086W, strain mad1, active compounds read low 1 | locus YGL167C, strain pmr1, active compounds read low 1 | locus YGL173C, strain kem1, active compounds read low 0.985 | locus YGL227W, strain vid30, active compounds read low 1.01 | locus YGL240W, strain doc1, active compounds read low 1.02 | locus YGL248W, strain PDE1, active compounds read low 1 | locus YGL253W, strain hxk2, active compounds read low 1.01 | locus YGR135W, strain pre9, active compounds read low 1 | locus YGR252W, strain gcn5, active compounds read low 1.13 | locus YHR013C, strain ard1, active compounds read low 0.998 | locus YHR027C, strain rpn1, active compounds read low 1 | locus YHR030C, strain SLT2, active compounds read low 1.01 and 0.969 | locus YHR079C, strain IRE1 (second series), active compounds read low 0.96 | locus YHR079C, strain IRE1, active compounds read low 0.971 | locus YHR094C, strain hxt1, active compounds read low 0.981 | locus YHR129C, strain ARP1, active compounds read low 1 | locus YHR142W, strain chs7, active compounds read low 1.02 | locus YHR200W, strain rpn10, active compounds read low 1.01 | locus YIL066C, strain RNR3, active compounds read low 0.992 | locus YIL073C, strain SPO22, active compounds read low 1.06 | locus YIL125W, strain kgd1, active compounds read low 1.01 | locus YIR030C, strain dcg1, active compounds read low 0.991 | locus YJL092W, strain hpr5, active compounds read low 1 | locus YJL095W, strain BCK1 (second series), active compounds read low 0.988 | locus YJL095W, strain BCK1, active compounds read low 1.02 and 0.974 | locus YJL115W, strain asf1, active compounds read low 1.01 | locus YJL129C, strain trk1, active compounds read low 0.997 | locus YJL134W, strain LCB3, active compounds read low 1.01 | locus YJL154C, strain vps35, active compounds read low 1.01 | locus YJL164C, strain tpk1, active compounds read low 1.01 | locus YJL166W, strain qcr8, active compounds read low 1 | locus YJL168C, strain set2, active compounds read low 0.988 | locus YJL187C, strain SWE1 (second series), active compounds read low 1.01 | locus YJL187C, strain SWE1, active compounds read low 1 | locus YJR043C, strain POL32, active compounds read low 1.03 | locus YJR066W, strain TOR1, active compounds read low 0.925 | locus YJR075W, strain HOC1, active compounds read low 1.01
